From PubChem BioAssay (NCI)
Compounds without any hit were thinned out: in the full panel of roughly 83,000, 20% have a hit.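 The test compound was applied at a single concentration to cells in 96-well plates for 48 hours, and percent growth was recorded.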 Activity calls are given as the source filed them. How the source made its calls: active means growth percent below 10; inactive means the rest.

Tests used:
Test in all cases: NCI-60 one-dose screen, 48 h (100 = growth as untreated, 0 = no growth, -100 = all killed)
Settings in all cases: 10 µM unless noted
SK-MEL-2 melanoma = system: SK-MEL-2 melanoma
EKVX NSCLC = system: EKVX NSCLC
SN12C renal = system: SN12C renal
UO-31 renal = system: UO-31 renal
TK-10 renal = system: TK-10 renal
ACHN renal = system: ACHN renal
CAKI-1 renal = system: CAKI-1 renal
A498 renal = system: A498 renal
CCRF-CEM leukemia = system: CCRF-CEM leukemia
MOLT-4 leukemia = system: MOLT-4 leukemia
SR leukemia = system: SR leukemia
RPMI-8226 leukemia = system: RPMI-8226 leukemia
OVCAR-8 ovarian = system: OVCAR-8 ovarian
OVCAR-5 ovarian = system: OVCAR-5 ovarian
SK-OV-3 ovarian = system: SK-OV-3 ovarian
IGROV1 ovarian = system: IGROV1 ovarian
OVCAR-3 ovarian = system: OVCAR-3 ovarian
HS 578T breast = system: HS 578T breast
NCI/ADR-RES ovarian = system: NCI/ADR-RES ovarian

Measured: growth

C=C(C)[C@@H]1CC[C@]2(C(=O)O)CC[C@]3(C)[C@H](CC[C@@H]4[C@@]5(C)C/C(=C/c6ccco6)C(=O)C(C)(C)[C@@H]5CC[C@]43C)[C@@H]12
inactive: SR leukemia 31.9% [100 µM]
active: SK-MEL-2 melanoma -76% [100 µM] | EKVX NSCLC -63% [100 µM] | SN12C renal -70.6% [100 µM] | UO-31 renal -95.4% [100 µM] | TK-10 renal -58.5% [100 µM] | ACHN renal -89.8% [100 µM] | CAKI-1 renal -69.6% [100 µM] | A498 renal -58.5% [100 µM] | CCRF-CEM leukemia 3.44% [100 µM] | MOLT-4 leukemia -8.01% [100 µM] | RPMI-8226 leukemia 2.97% [100 µM] | OVCAR-8 ovarian -17.6% [100 µM] | OVCAR-5 ovarian -44.4% [100 µM] | SK-OV-3 ovarian -54.2% [100 µM] | IGROV1 ovarian -63.2% [100 µM] | OVCAR-3 ovarian -59.1% [100 µM] | HS 578T breast -1.95% [100 µM] | NCI/ADR-RES ovarian -43.8% [100 µM]

CC1(C)CC[C@]2(C(=O)O)CC[C@]3(C)C(=CC[C@@H]4[C@@]5(C)C/C(=C/c6ccco6)C(=O)C(C)(C)[C@@H]5CC[C@]43C)[C@@H]2C1
inactive: SR leukemia 21.7% [100 µM]
active: SK-MEL-2 melanoma -69.3% [100 µM] | EKVX NSCLC -19.6% [100 µM] | SN12C renal -52.3% [100 µM] | UO-31 renal -98.1% [100 µM] | TK-10 renal -19.1% [100 µM] | ACHN renal -71.8% [100 µM] | CAKI-1 renal -35% [100 µM] | A498 renal -42.5% [100 µM] | CCRF-CEM leukemia 4.17% [100 µM] | MOLT-4 leukemia 2.21% [100 µM] | RPMI-8226 leukemia 0.316% [100 µM] | OVCAR-8 ovarian 9.39% [100 µM] | OVCAR-5 ovarian -64.2% [100 µM] | SK-OV-3 ovarian 0.149% [100 µM] | IGROV1 ovarian -38.7% [100 µM] | OVCAR-3 ovarian -70% [100 µM] | HS 578T breast -5.24% [100 µM] | NCI/ADR-RES ovarian -12.6% [100 µM]

CCOC(=O)c1cc(C(=O)c2ccc(OC)c(OC)c2)n2ccc(-c3ccccn3)cc12
inactive: SK-MEL-2 melanoma 70.9% | EKVX NSCLC 92.2% | SN12C renal 60.6% | UO-31 renal 76.3% | TK-10 renal 55.4% | ACHN renal 30% | CAKI-1 renal 78.7% | A498 renal 42.1% | CCRF-CEM leukemia 111% | MOLT-4 leukemia 124% | SR leukemia 75.8% | RPMI-8226 leukemia 72.9% | OVCAR-8 ovarian 37% | OVCAR-5 ovarian 84% | IGROV1 ovarian 54.7% | OVCAR-3 ovarian 78.5% | HS 578T breast 64.2% | NCI/ADR-RES ovarian 65.6%
active: SK-OV-3 ovarian 6.14%

COc1cc(/C=C/C(=O)/C=C/c2ccc(-n3ccnc3C)cc2)ccc1O
active: UO-31 renal 4.27% | RPMI-8226 leukemia -23.5% | IGROV1 ovarian -37.5%
inactive: SK-MEL-2 melanoma 100% | EKVX NSCLC 102% | SN12C renal 91.4% | TK-10 renal 88% | ACHN renal 58.8% | CAKI-1 renal 95.6% | A498 renal 78.8% | CCRF-CEM leukemia 35.5% | MOLT-4 leukemia 32.4% | SR leukemia 17.8% | OVCAR-8 ovarian 34.9% | OVCAR-5 ovarian 101% | SK-OV-3 ovarian 86.1% | OVCAR-3 ovarian 23.7% | HS 578T breast 68.6% | NCI/ADR-RES ovarian 102%

CC1(C)CC[C@]2(C(=O)OC(=O)[C@]34CCC(C)(C)C[C@@H]3C3=CC[C@@H]5[C@@]6(C)CCC(=O)C(C)(C)[C@@H]6CC[C@@]5(C)[C@]3(C)CC4)CC[C@]3(C)C(=CC[C@@H]4[C@@]5(C)CCC(=O)C(C)(C)[C@@H]5CC[C@]43C)[C@H]2C1
inactive: SK-MEL-2 melanoma 76.1% [100 µM] | EKVX NSCLC 81.3% [100 µM] | SN12C renal 55.8% [100 µM] | UO-31 renal 59.9% [100 µM] | TK-10 renal 95.3% [100 µM] | ACHN renal 73.8% [100 µM] | CAKI-1 renal 45.6% [100 µM] | A498 renal 95.6% [100 µM] | CCRF-CEM leukemia 44.4% [100 µM] | MOLT-4 leukemia 41.5% [100 µM] | SR leukemia 65% [100 µM] | RPMI-8226 leukemia 61% [100 µM] | OVCAR-8 ovarian 59.8% [100 µM] | OVCAR-5 ovarian 98.3% [100 µM] | SK-OV-3 ovarian 72.9% [100 µM] | IGROV1 ovarian 84.4% [100 µM] | OVCAR-3 ovarian 74% [100 µM] | HS 578T breast 57.3% [100 µM] | NCI/ADR-RES ovarian 69.5% [100 µM]

O=C1Nc2ccccc2/C1=C/C(=O)c1ccc(N2CCCC2)cc1
active: MOLT-4 leukemia 3.55% | OVCAR-8 ovarian -12.7% | OVCAR-3 ovarian -17.6% | NCI/ADR-RES ovarian -23.8%
inactive: SK-MEL-2 melanoma 58.7% | EKVX NSCLC 76.1% | SN12C renal 15.6% | UO-31 renal 47.1% | TK-10 renal 42.8% | ACHN renal 30.7% | CAKI-1 renal 18.1% | A498 renal 65.8% | CCRF-CEM leukemia 10.4% | SR leukemia 15.2% | RPMI-8226 leukemia 15.8% | OVCAR-5 ovarian 75.6% | SK-OV-3 ovarian 70.9% | IGROV1 ovarian 15.9% | HS 578T breast 12.3%

CC1(C)CC[C@]2(C(N)=O)CC[C@]3(C)C(=CC[C@@H]4[C@@]5(C)C/C(=C/c6ccncc6)C(=O)C(C)(C)[C@@H]5CC[C@]43C)[C@@H]2C1
active: SK-MEL-2 melanoma -86% [100 µM] | EKVX NSCLC -52.8% [100 µM] | SN12C renal -78.1% [100 µM] | UO-31 renal -98.1% [100 µM] | TK-10 renal -89.5% [100 µM] | ACHN renal -82.5% [100 µM] | CAKI-1 renal -58.3% [100 µM] | A498 renal -80.4% [100 µM] | CCRF-CEM leukemia -10% [100 µM] | MOLT-4 leukemia -13.6% [100 µM] | SR leukemia 2.61% [100 µM] | RPMI-8226 leukemia -29.1% [100 µM] | OVCAR-8 ovarian -28.6% [100 µM] | OVCAR-5 ovarian -81.9% [100 µM] | SK-OV-3 ovarian -45.7% [100 µM] | IGROV1 ovarian -72.3% [100 µM] | OVCAR-3 ovarian -69.5% [100 µM] | HS 578T breast -22.1% [100 µM] | NCI/ADR-RES ovarian -48% [100 µM]

Cc1ccc(Cn2c(O)c(N=NC(=O)c3ccc(S(N)(=O)=O)cc3)c3ccccc32)cc1
inactive: SK-MEL-2 melanoma 109% | EKVX NSCLC 103% | SN12C renal 96.9% | UO-31 renal 73% | TK-10 renal 106% | ACHN renal 93.3% | CAKI-1 renal 92.9% | A498 renal 86.8% | CCRF-CEM leukemia 106% | MOLT-4 leukemia 93.8% | SR leukemia 104% | RPMI-8226 leukemia 91.7% | OVCAR-8 ovarian 92.7% | OVCAR-5 ovarian 109% | SK-OV-3 ovarian 109% | IGROV1 ovarian 107% | OVCAR-3 ovarian 107% | HS 578T breast 101% | NCI/ADR-RES ovarian 108%

CC1(C)CC[C@]2(C(=O)O)CC[C@]3(C)C(=CC[C@@H]4[C@@]5(C)C/C(=C/c6cccnc6)[C@H](O)C(C)(C)[C@@H]5CC[C@]43C)[C@@H]2C1
active: SK-MEL-2 melanoma -29.9% [100 µM] | EKVX NSCLC 0.843% [100 µM] | SN12C renal 6.59% [100 µM] | UO-31 renal -57.6% [100 µM] | TK-10 renal 1.87% [100 µM] | ACHN renal 2.77% [100 µM] | CAKI-1 renal 5.69% [100 µM] | CCRF-CEM leukemia 1.37% [100 µM] | MOLT-4 leukemia 4.37% [100 µM] | RPMI-8226 leukemia -12% [100 µM] | OVCAR-5 ovarian -2.1% [100 µM] | SK-OV-3 ovarian 1.32% [100 µM] | IGROV1 ovarian 2.18% [100 µM] | OVCAR-3 ovarian -14.6% [100 µM] | HS 578T breast 3% [100 µM] | NCI/ADR-RES ovarian 3.8% [100 µM]
inactive: A498 renal 23.9% [100 µM] | SR leukemia 37.3% [100 µM] | OVCAR-8 ovarian 13.2% [100 µM]

C=C(CN=[N+]=[N-])[C@@H]1CC[C@]2(C)[C@H](CC[C@@H]3[C@H]4[C@H]5OC(=O)[C@@]4(CCC5(C)C)CC[C@]32C)[C@@]1(C)CCC#N
inactive: SK-MEL-2 melanoma 83.4% [100 µM] | EKVX NSCLC 90.6% [100 µM] | SN12C renal 76.2% [100 µM] | UO-31 renal 80.2% [100 µM] | TK-10 renal 105% [100 µM] | ACHN renal 93.9% [100 µM] | CAKI-1 renal 53.5% [100 µM] | A498 renal 85.2% [100 µM] | CCRF-CEM leukemia 74.6% [100 µM] | MOLT-4 leukemia 58% [100 µM] | SR leukemia 64% [100 µM] | RPMI-8226 leukemia 57% [100 µM] | OVCAR-8 ovarian 92.2% [100 µM] | OVCAR-5 ovarian 98.3% [100 µM] | SK-OV-3 ovarian 75.4% [100 µM] | IGROV1 ovarian 106% [100 µM] | OVCAR-3 ovarian 82.5% [100 µM] | HS 578T breast 88.5% [100 µM] | NCI/ADR-RES ovarian 90.8% [100 µM]

CCOc1cc(/C=N\NC(=O)N/N=C/c2ccc(O)c(OCC)c2)ccc1O
inactive: SK-MEL-2 melanoma 49.8% | EKVX NSCLC 60.6% | SN12C renal 51.3% | UO-31 renal 59.1% | TK-10 renal 34.3% | ACHN renal 45.6% | CAKI-1 renal 37.9% | A498 renal 72.6% | CCRF-CEM leukemia 16.5% | MOLT-4 leukemia 31.1% | SR leukemia 12.2% | RPMI-8226 leukemia 32.8% | OVCAR-8 ovarian 52% | OVCAR-5 ovarian 66.8% | SK-OV-3 ovarian 16.2% | IGROV1 ovarian 59.4% | NCI/ADR-RES ovarian 51.6%
active: OVCAR-3 ovarian -34.7% | HS 578T breast -2.98%

NC(=O)c1cccc(-c2ccc(S(=O)(=O)Nc3ccc4c(c3)N(C(=O)C3CC3)CCC4)cc2)c1
active: SK-MEL-2 melanoma 7.54% | A498 renal 5.86%
inactive: EKVX NSCLC 67.1% | SN12C renal 52.1% | UO-31 renal 82.2% | TK-10 renal 77.8% | ACHN renal 79.2% | CAKI-1 renal 72.4% | CCRF-CEM leukemia 33.5% | MOLT-4 leukemia 57.8% | SR leukemia 50.5% | RPMI-8226 leukemia 43.7% | OVCAR-8 ovarian 57% | OVCAR-5 ovarian 64.8% | SK-OV-3 ovarian 38.2% | IGROV1 ovarian 37.1% | OVCAR-3 ovarian 15.8% | HS 578T breast 17.9% | NCI/ADR-RES ovarian 104%
